About 1,300 (0.42%) of roughly 310,000 compounds were called active. This is one part of a sample in which actives are shown more often than they occur.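 Rule for the calls: active = B-score of calcium response area above 5 SD of library B-scores, with initial fluorescence ratio within 5 SD of library; inactive = the rest.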

The target in the experiment is Short transient receptor potential channel 4 (Mus musculus) (UniProt Q9QUQ5). Description: TRPC4 channel potentiators under submaximal DAMGO – cell-based, mouse TRPC4beta, HEK293 mu-opioid, Fluo-4 calcium, primary screen (AID 2227).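 For B-score: B-score of integrated fluorescence ratio over time as area under calcium response.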 The conditions noted are these: DAMGO EC20, Fluo-4 Ca2+ flux, at 10 µM; active compounds read high. (Calcium assays in cells follow changes in intracellular calcium, usually with a dye or a luminescent sensor.)
Sequence of Short transient receptor potential channel 4 (Mus musculus) (Q9QUQ5 whole entry, looked up): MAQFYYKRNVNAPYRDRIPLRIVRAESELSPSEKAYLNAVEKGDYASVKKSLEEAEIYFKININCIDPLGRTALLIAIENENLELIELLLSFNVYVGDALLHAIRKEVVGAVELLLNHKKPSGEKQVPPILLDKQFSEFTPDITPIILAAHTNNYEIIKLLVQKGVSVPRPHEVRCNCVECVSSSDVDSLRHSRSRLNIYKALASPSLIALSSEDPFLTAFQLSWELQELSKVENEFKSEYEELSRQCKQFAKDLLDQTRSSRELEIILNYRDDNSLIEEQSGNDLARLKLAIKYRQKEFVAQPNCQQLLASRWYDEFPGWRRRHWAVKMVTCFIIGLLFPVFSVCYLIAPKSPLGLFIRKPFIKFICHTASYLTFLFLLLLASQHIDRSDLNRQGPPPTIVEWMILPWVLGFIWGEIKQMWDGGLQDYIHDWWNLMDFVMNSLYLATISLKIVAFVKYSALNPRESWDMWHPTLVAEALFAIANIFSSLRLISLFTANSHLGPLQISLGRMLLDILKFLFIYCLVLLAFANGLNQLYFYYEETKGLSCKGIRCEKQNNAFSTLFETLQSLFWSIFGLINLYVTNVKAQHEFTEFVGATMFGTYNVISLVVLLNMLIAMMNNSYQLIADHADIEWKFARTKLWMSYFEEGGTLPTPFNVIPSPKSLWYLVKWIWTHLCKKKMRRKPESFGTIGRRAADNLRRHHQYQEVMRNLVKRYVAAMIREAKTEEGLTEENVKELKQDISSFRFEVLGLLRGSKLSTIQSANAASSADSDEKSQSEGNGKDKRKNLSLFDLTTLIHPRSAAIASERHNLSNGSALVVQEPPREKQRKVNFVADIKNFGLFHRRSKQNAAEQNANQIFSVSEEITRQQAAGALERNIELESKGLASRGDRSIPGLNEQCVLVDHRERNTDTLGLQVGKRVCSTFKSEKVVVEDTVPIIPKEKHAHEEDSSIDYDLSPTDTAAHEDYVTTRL
With `Cc1ccc(C(=O)COC(=O)c2cccc(N3C(=O)c4c(C)nc5ccccc5c4C3=O)c2)cc1C`, the B-score entry was “inactive”.
The same measure for `CCCCOc1ccc(CSC(=N)N)cc1[N+](=O)[O-]`: 21 (active); for `CC(=O)c1c(C)n(-c2ccc(N(C)C)cc2)c2ccc(OCC(N)=O)cc12`: “inactive”; for `COc1ccccc1C1C2=C(COC2=O)Nc2cc3c(cc21)OCO3` (configuration not stated): “inactive”.
Regarding `CC(=O)N1c2ccc(S(=O)(=O)N3CCC(C(=O)N4CCN(c5ccccc5)CC4)CC3)cc2CC1C` (configuration not stated), the B-score entry is “inactive”.
Under `Cc1cccc(N2CCN(C(=O)c3cnn4c(C(F)F)cc(-c5ccccc5)nc34)CC2)c1C` stands “inactive”.
Regarding `CC[C@@H](C)[C@H](NC(=O)CCc1c(C)c2cc3c4c(oc3c(C)c2oc1=O)CCCC4)C(=O)O`, the B-score entry is “inactive”.
Regarding `CCn1cc(C(=O)NCCO)c(=O)c2cc(F)c(N3CCN(C)CC3)cc21`, the B-score result is “inactive”.
For the compound `Cc1cc(/C=N/n2cnnc2)c(C)n1-c1ccc2ncccc2c1`, the B-score result is “inactive”.
Under `CCn1c2ccccc2c2cc(NC(=O)COC(=O)c3cc(S(=O)(=O)N4CCCCC4)ccc3Cl)ccc21` stands “inactive”; under `COc1ccc(OCCn2ccnc2C)cc1`, “inactive”; under `Cc1cc(NC(=O)CCN2CCN(Cc3ccccc3)CC2)ccc1Br`, 20 (active).
As to `Cc1c(-c2nn(C)c(=O)c3ccccc23)oc2ccc(F)cc2c1=O`, the B-score result is “inactive”.
The same measure for `Cc1ccccc1C(CC(=O)c1cccs1)C(C#N)C#N` (configuration not stated): “inactive”; for `CCOC(=O)C1=C(NC(=S)NC(=O)c2ccccc2)c2ccccc2CC1(C)C`: 25 (active); for `O=S(=O)(c1ccccc1)c1nc(Cc2ccccc2)oc1N1CCOCC1`: “inactive”.
Turning to `CN(C)CCCSc1ccccc1NC(=O)/C=C/c1ccccc1`, the B-score entry was “inactive”.
Under `O=C(Nc1cccc(Cl)c1)c1cc([N+](=O)[O-])ccc1N1CCN(CCO)CC1` stands “inactive”.
The same measure for `O=C1/C(=C\c2cccnc2)CN(Cc2ccccc2)C/C1=C\c1cccnc1`: “inactive”.
As to `Cc1ccc(-c2nnn(CC(=O)N(Cc3ccco3)C(C(=O)NC(C)(C)C)c3ccncc3)n2)o1` (configuration not stated), the B-score entry was “inactive”.
Under `CN1CCN(c2cc3c(cc2F)c(=O)c(C(=O)O)cn3CCF)CC1` stands “inactive”.
Under `COc1cc(S(=O)(=O)Nc2ncn[nH]2)ccc1Cl` stands “inactive”; under `Cc1nn(CC(=O)Nc2ccc(N(C)C)cc2)c(C)c1[N+](=O)[O-]`, “inactive”.
On to `Cc1cccc(NC(=O)c2cc([N+](=O)[O-])ccc2N2CCN(C)CC2)c1`, for which the B-score is 21 (active).
In the case of `Cc1ccccc1CC1(CO)CCCN(Cc2ccc3c(c2)OCCO3)C1` (configuration not stated), the B-score result was “inactive”.
As to `CCOc1ccc(Br)cc1S(=O)(=O)Nc1ccc(C(=O)OC(C)C(=O)N(C)c2ccccc2)cc1` (configuration not stated), the B-score entry is “inactive”.
`Cc1ccc(NC(=O)Cc2nnc(SCC(=O)Nc3nncs3)n2C)cc1`: the B-score entry was “inactive”.
The same measure for `CCn1cc(C(=O)N2CCN(Cc3ccc4c(c3)OCO4)CC2)c2cc(OC)c(OC)cc2c1=O`: “inactive”; for `O=C(NCc1cccc(C(F)(F)F)c1)c1cccc(S(=O)(=O)N2CCN(Cc3ccccc3)CC2)c1`: “inactive”; for `CCOC12CC(C)(C)CC(C)(CC3=C1C(=O)CC(C)(C)C3)C2` (configuration not stated): “inactive”.
The same measure for `CC(=O)C12CC(C)=C(C)CC1CC1C3CCC4=CC(=O)CCC4(C)C3CCC12C` (configuration not stated): 11 (active); for `C=CCNC(=O)CC12CC3CC(C1)CC(CC(=O)NCC=C)(C3)C2`: “inactive”.
With `Cc1ccc(/C=N/NC(=S)NC2CCCCC2)o1`, the B-score was 35 (active).
Under `COc1ccc(OC)c(S(=O)(=O)N2CCCC(C(=O)NCCc3ccccc3)C2)c1` (configuration not stated) stands “inactive”.
The same measure for `O=C(CSc1ccc(-c2ccc(Br)cc2)nn1)NCC1CCCO1` (configuration not stated): “inactive”.
Turning to `Cc1cccc(N2C(=O)SC(SC(=Nc3ccccc3)Nc3ccccc3)C2=O)c1` (configuration not stated), the B-score entry was “inactive”.
Under `O=[N+]([O-])c1cc(S(=O)(=O)CCCN2CCOCC2)ccc1F` stands “inactive”; under `C#CCCCc1nc2ccccc2c(=O)n1N`, “inactive”; under `Cc1ccc(CN2CCN(/N=C/c3ccco3)CC2)c(C)c1`, “inactive”.
The same measure for `COc1ccc(-c2cc(C(=O)N3CCN(Cc4ccc5c(c4)OCO5)CC3)on2)cc1OC`: “inactive”; for `CCN1/C(=C\c2ccc3ccccc3[n+]2CC)Sc2cc(C)ccc21`: 13 (active).
For the compound `CCOc1ccccc1NC(=S)NC(=O)CCc1ccccc1`, the B-score result is “inactive”.
Consider `N=c1c2c3c(sc2ncn1N)CCCCC3`, for which the B-score is 10 (active).
Take `CCOc1ccc(N2C(=O)/C(=C/c3ccc(C)o3)N(C)C2=S)cc1`: the B-score entry was “inactive”.
Consider `Clc1ccc(CN2CCN(/N=C/c3cccnc3)CC2)cc1`, for which the B-score is 12 (active).
Under `O=S(=O)(NCCCc1ccccc1)c1ccc(Br)cc1` stands “inactive”; under `CCCCCCCNc1nc(Cl)nc(NCCO)n1`, “inactive”.
In the case of `O=C(NCC(=O)N1CCN(c2ncc(C(F)(F)F)cc2Cl)CC1)c1ccc(Br)o1`, the B-score result is “inactive”.
Under `O=S(=O)(Nc1cccc(-n2cnnn2)c1)c1cnc(Cl)c(Cl)c1` stands “inactive”; under `CC(=O)c1ccccc1OCc1ccc(C(=O)c2ccccc2)cc1`, “inactive”; under `ONC(=Nc1ccccc1)c1ccccc1Cl`, “inactive”.
The same measure for `C=C(C)COc1ccc(-c2nc(N)ncc2-c2ccccc2OC)c(O)c1`: 22 (active); for `CC(=O)Nc1ccc(N2CCOCC2)c(C(=O)Nc2cccc(C)c2)c1`: “inactive”; for `CC(NS(=O)(=O)c1ccc(Br)cc1)C(=O)NCC1CCCO1` (configuration not stated): “inactive”.
`NC(=O)C1=C[C@H](c2csc3ccccc23)C[C@H](OCc2ccc(CO)cc2)O1`: the B-score result is “inactive”.
The same measure for `C/C(=N/NC(=O)CCc1ccccc1)c1ccco1`: “inactive”; for `Cc1cccc(NC(=O)c2cccc(S(=O)(=O)N3CCCC3)c2)n1`: “inactive”; for `Cc1cc2cc3c(N)[nH]nc3nc2cc1C`: 11 (active).
The same measure for `COc1cc(/C=C2/SC(=S)N(Cc3ccccc3)C2=O)cc(OC)c1O`: “inactive”; for `Cc1cc(-n2nc(C)cc2C)n2nc(C)c(-c3ccccc3)c2n1`: “inactive”; for `CC(=O)O[C@]1(C(C)=O)CC[C@H]2[C@@H]3C=C(C)C4=CC(=O)CC[C@]4(C)[C@H]3CC[C@@]21C`: “inactive”.
In the case of `CCOC(=O)C1CCCN(CCSc2ccc(C)cc2)C1` (configuration not stated), the B-score entry is “inactive”.
In the case of `COc1cc(CCC(=O)Nc2ccncc2Cl)cc(OC)c1OC`, the B-score entry is “inactive”.
The same measure for `Cc1sc2nc(SCC(N)=O)n(C)c(=O)c2c1C`: 29 (active).
Consider `CC1CC(C)CN(CCOc2cccc3ccccc23)C1` (configuration not stated), for which the B-score was 11 (active).
On to `NC(=O)C1(N2CCCCC2)CCN(C(=O)c2ccc(C#Cc3ccccc3)o2)CC1`, for which the B-score result was “inactive”.
The same measure for `COc1cc(Cl)c(S(=O)(=O)N2CCN(Cc3ccc4c(c3)OCO4)CC2)cc1Cl`: 37 (active).
The same measure for `CCOC(=O)c1ccc(-c2ccc(C(=O)Nc3cccnc3)o2)cc1`: “inactive”; for `Cc1ccc(NC(=O)c2cnc(SCC(=O)NCC3CCCO3)n(C)c2=O)cc1` (configuration not stated): “inactive”.
The same measure for `Cc1cc(Nc2cccc(F)c2)n2ncnc2n1`: “inactive”.
For `Cc1ccc(CN2CCN(c3ncccn3)CC2)c(C)c1`, the B-score result was “inactive”.
The same measure for `CC(C)c1c(C(=O)N/N=C/c2ccc(-c3ccccc3)cc2)nnn1-c1nonc1N`: “inactive”; for `CCC(C)Sc1nc2c(cnn2-c2ccc(F)cc2)c(=O)[nH]1` (configuration not stated): “inactive”.
Under `COc1ccccc1C(=O)Nc1ccnn1C1CCN(Cc2cnn(C)c2)CC1` stands “inactive”.
Turning to `Cc1[nH][nH]c(=O)c1N=Nc1ccccc1`, the B-score entry was “inactive”.
Under `CCN(CC)CCOCCOc1ccc(Cl)c2ccccc12` stands 21 (active).
In the case of `CC(NC(=O)COc1cccnc1[N+](=O)[O-])c1ccc(Cl)cc1Cl` (configuration not stated), the B-score entry was “inactive”.
In the case of `O=C1c2cccc3cccc(c23)N1CN1CCN(c2ccccn2)CC1`, the B-score is 10 (active).
Consider `COc1ccc(N2CCN(S(=O)(=O)CCNC(=O)C34CC5CC(CC(C5)C3)C4)CC2)cc1`, for which the B-score entry was “inactive”.
The same measure for `O=C(CN1CCN(C(=O)c2ccco2)CC1)Nc1ccc2c(c1)OCO2`: “inactive”; for `Cc1ccc(S(=O)(=O)N2CCN(Cc3cccc(C)c3O)CC2)cc1`: “inactive”; for `CCCCCOc1ccc(CSC2=NCCN2)cc1[N+](=O)[O-]`: “inactive”.

Source of the values: PubChem BioAssay AID2227 (Johns Hopkins Ion Channel Center, 2009).
